# In PubChem BioAssay AID504332 (National Center for Advancing Translational Sciences (NCATS), 2011):
# Several values for one entry are separate records, joined by “and”; a condition that tells them apart may be missing. Equal values may be shown once. Among all 350,000 compounds or so, about 31,000 (8.9%) were called active. Roughly 15% stayed inconclusive and do not appear here. The call rests on the fitted dose curve; in most records, active means well fitted inhibition curve with a large enough effect; inconclusive means small, poorly fitted or top-dose-only effect; inactive means no such curve, though single readings can be large or run the other way. What follows is part of a selection rich in actives, with near analogues and random picks from the rest. A structure can be active in one record and inactive in another.
# Target: Histone-lysine N-methyltransferase EHMT2 (Homo sapiens) (UniProt Q96KQ7)
# Assay: qHTS Assay for Inhibitors of Histone Lysine Methyltransferase G9a; further: nearly all actives have a fitted effect of over 75% in size
# Details: G9a H3K9 monomethylation, AlphaScreen, 2 h; series mostly up to 102 µM; activity, negative = inhibition: at the top concentration
# Method in brief: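 Chemiluminescent proximity detection of H3K9 monomethylation, read after 10 min bead incubation in the dark. Reaction: 20 nM G9a, 500 nM biotin-H3K9 peptide, 20 uM SAM cofactor, 2 h, room temperature, following 15 min enzyme-compound preincubation.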
# On the % scale 0 is the no-effect control and ±100 the full control effect; potency means the concentration at half of the fitted maximal effect.
# Chain of Histone-lysine N-methyltransferase EHMT2 (Homo sapiens) (Q96KQ7 913-1193 limits assumed): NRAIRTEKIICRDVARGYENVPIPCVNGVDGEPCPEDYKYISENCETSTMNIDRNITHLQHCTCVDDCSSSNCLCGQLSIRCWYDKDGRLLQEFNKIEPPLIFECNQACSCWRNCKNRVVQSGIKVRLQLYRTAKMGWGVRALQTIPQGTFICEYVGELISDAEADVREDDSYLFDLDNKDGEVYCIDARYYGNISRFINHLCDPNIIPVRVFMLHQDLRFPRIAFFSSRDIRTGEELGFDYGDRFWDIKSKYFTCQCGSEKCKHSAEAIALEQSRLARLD
Structure (SMILES),Potency,"activity, negative = inhibition"
COC(=O)C1=C(c2ccc(F)cc2OCc2ccccc2)C[C@@H]2CC[C@H]1N2C(=O)NCc1ccc(Cl)cc1,,8.03% [at 2.33 µM] (inactive)
Cc1cc(/C=C2/C(=O)NC(=O)N(Cc3ccco3)C2=O)c(C)n1-c1ccc(C(=O)O)cc1,35.5 µM (active),
CC(=O)Nc1ccccc1C(=O)OCC(=O)c1cccc2ccccc12,,2.62% [at 59 µM] (inactive)
CCN(N=Nc1nonc1OC)c1nonc1OC,,22.1% [at 59 µM] (inactive)
CCN1CCN(C(=O)Cc2coc3cc(C)cc(C)c23)CC1,,-6.19% [at 59 µM] (inactive)
O=C(c1ccccc1[N+](=O)[O-])N1CCC2(CC1)OCCO2,,-1.06% (inactive)
CCN1C(=O)C(=Cc2c(C)n(CC(=O)NCC3CCCO3)c3ccccc23)C(=O)N(CC)C1=S (stereo not given),39.8 µM (active),
CCN1C[C@]2(COC)C(O)C[C@H](OC)[C@@]34C5C[C@]6(O)C(OC)C(O)[C@](OC(C)=O)(C5C6OC(=O)c5ccccc5)C(C(OC)C23)C14 (stereo not given in full),,-10.7% [at 2.33 µM] (inactive)
COC(=O)C1=C(c2ccc(F)cc2OCc2ccccc2)C[C@@H]2CC[C@H]1N2C(=O)NCc1ccc2[nH]ccc2c1,,4.96% [at 0.501 µM] (inactive)
COc1cccc(N2C(=O)NC(=O)/C(=C\c3cn(C)c4ccccc34)C2=O)c1,,-16.1% (inactive)
O=[N+]([O-])c1ccc(C2C3C(c4ccccc4)=NC4(CCCCC4)N32)cc1 (stereo not given),,-20.1% (inactive)
CCOc1cc(N2CCOCC2)c(OCC)cc1NC(=O)C1=NN(c2cccc(C)c2)C(=O)CC1,11.2 µM (active),
O=C(CN1CCCCC1)Nc1ccc(Br)cc1C(=O)c1ccccc1Cl,,8.1% (inactive)
CCOC(=O)c1c(-c2ccccc2)oc2ccc(OC(=O)N(C)C)cc12,,6.28% [at 12.7 µM] (inactive)
Cc1cc(-c2n[nH]c(=S)n2-c2ccc(C)c(C)c2)no1,2.51 µM (active),
COC(=O)C1=C(c2ccc(F)cc2OCc2ccccc2)C[C@@H]2CC[C@H]1N2C(=O)NCc1ccc(OC)c(OC)c1,,-8.71% [at 0.501 µM] (inactive)
CN(C)C(=O)NC(O)C(Cl)(Cl)Cl (stereo not given),,-0.62% (inactive)
c1ccc(Cc2nn3c(Cn4cnc5ccccc54)nnc3s2)cc1,3.16 µM (active),
OC(CNC1CCCCC1)c1ccccc1 (stereo not given),,2.5% [at 12.7 µM] (inactive)
CCc1nnc(NS(=O)(=O)c2ccc(N=Cc3c(O)n(-c4ccccc4)c(=O)[nH]c3=O)cc2)s1,,-36.3% (inactive)
CC(=NCc1ccc2c(c1)OCO2)c1c(O)[nH]c(=O)[nH]c1=O,,-21.4% [at 12.7 µM] (inactive)
Cc1ccc(Cn2nnnc2CN2CCC(n3nnc4ccccc43)CC2)cc1,50.1 µM (active),
O=C(Cn1c(=O)n(CC2CS2)c2ccccc21)N1CCCCC1 (stereo not given),,-40.4% (inactive)
CCOC(=O)c1c(N)n(CCN2CCOCC2)c2nc3ccccc3nc12,,inactive

Structure (SMILES),Potency,"activity, negative = inhibition"
CC(=O)c1ccc(OC(NC(=O)Cc2ccccc2)C(Cl)(Cl)Cl)cc1 (stereo not given),,-9.58% (inactive)
CCOC(=O)C(O)(c1ccc(NC(=O)c2ccco2)c(OC)c1)C(F)(F)F (stereo not given),,-45.5% [at 2.33 µM] (inactive)
COc1ccc(-c2nn(CCC#N)cc2C(=O)O)cc1,,-18.2% (inactive)
COc1cc(-n2c(=S)[nH]c3ccc(C)cc3c2=O)c(Cl)cc1Cl,,20.4% [at 12.7 µM] (inactive)
CSc1ccc(C(=O)C2CCCN(Cc3ccn[nH]3)C2)cc1 (stereo not given),,-40.8% (inactive)
O=C1NC(=O)N(c2ccc(F)cc2)C(=O)/C1=C/c1ccc2c(c1)CCCN2Cc1ccccc1,12.6 µM (active),
CC[C@]1(C)CC(=O)NC1=O,,-2.16% [at 12.7 µM] (inactive)
CN1CCCC(=C(c2cccs2)c2cccs2)C1,,-17.6% [at 12.7 µM] (inactive)
c1ccc(CN2CC[C@@]3(CCCNC3)C2)cc1,,-24.8% [at 12.7 µM] (inactive)
c1ccc2c(c1)[I+]c1ccccc1-2,,-19.1% [at 12.7 µM] (inactive)
CCCCC(=O)N/N=C/c1c(O)n(CCC2=CCCCC2)c(=O)[nH]c1=O,,-31.3% (inactive)
CCOP(=S)(OCC)C(O)CCCCCn1c(=O)c(F)cn(C2CCCO2)c1=O (stereo not given),,6.51% [at 0.501 µM] (inactive)
CC12CN3CC(C)(CN(C1)C3c1cccs1)C2 (stereo not given),,-3.29% (inactive)
CN1CCN(Cc2ccccc2C(F)(F)F)CC1,,-12.5% [at 59 µM] (inactive)
OC(Cn1c2ccccc2c2ccccc21)C[n+]1ccccc1 (stereo not given),,18.9% (inactive)
CC1=C(C(=O)Nc2ccccc2)S(=O)(=O)CCO1,,2.61% (inactive)
COc1ccc(CCn2c(O)c(C=NCCCn3ccnc3)c(=O)[nH]c2=O)cc1OC,,21% (inactive)
CN(C)C(=O)Oc1ccc2c(c1)O/C(=C\c1ccccc1)C2=O,,-35.3% (inactive)
O=C(C1CCN(CC2CCCCC2)CC1)N1CCCC1,8.91 µM (active),
Cc1ccc(-c2cc(C(=O)N3CCC4(CC3)OCCO4)no2)cc1,,-1.09% (inactive)
Cn1cc(/C=C/c2nc3ccccc3c(=O)n2-c2ccccc2)c2ccccc21,,-33.2% [at 59 µM] (inactive)
CN1CCN(C(=O)COc2ccc(C(C)(C)C)cc2Br)CC1,,-8.26% (inactive)
COC(=O)C1=C(c2ccc3ccccc3c2)C[C@@H]2CC[C@H]1N2C(=O)NCCO,,26.7% [at 2.33 µM] (inactive)
COCCNC(=O)CN1C2CCC1CC(O)(c1cccnc1)C2 (stereo not given),,-5.11% (inactive)

Structure (SMILES),Potency,"activity, negative = inhibition"
CCN1C[C@]2(C)CC[C@H](O)[C@@]34[C@@H]5CC6[C@@H](OC)C[C@@](O)([C@@H]5[C@@H]6O)[C@H](C[C@@H]23)[C@H]14,,28.6% [at 21.5 µM] (inactive)
c1ccc(N2CC[C@@]3(CCCNC3)C2)nc1,,-39.9% [at 12.7 µM] (inactive)
N#CC1=C(N)Oc2c(c(=O)oc3ccccc23)C1c1ccccc1OC(=O)c1cccs1 (stereo not given),,-9.96% (inactive)
CC(C)(O)c1[se]c2ccccc2c1I,,-25.9% (inactive)
COP(=O)(NS(=O)(=O)c1ccccc1)OC,,-8.09% (inactive)
Cc1nc2ccc(N3CCN(C)CC3)cc2nc1C,,14.8% (inactive)
CCC(=NCCc1ccccc1)c1c(O)n(C2CCCCC2)c(=O)[nH]c1=O,,-19.9% [at 59 µM] (inactive)
Cc1nnc(NC(=O)c2cccn(Cc3cccc(F)c3)c2=O)s1,,12.5% [at 59 µM] (inactive)
Cc1ccc(C(C)C)c(OCC(=O)N2CCN(CC(=O)N3CCOCC3)CC2)c1,,28.3% [at 12.7 µM] (inactive)
O=C1NC(=O)N(c2ccccc2)C(=O)/C1=C/c1ccc([N+](=O)[O-])s1,8.91 µM (active),
CNC(=O)O/N=C(\N)Cc1csc2ccccc12,,20.1% [at 59 µM] (inactive)
CN1CCC(OC(=O)c2cccc(F)c2)CC1,,-16% (inactive)
C[N+]12CN3CN(CN(C3)C1)C2,1.12 µM (active),
C=Cn1ccnc1P(=S)(c1cc(N(CC)CC)ns1)c1nccn1C=C,,-9.17% [at 59 µM] (inactive)
CC(C)c1ccc(OCC(=O)N2CCCN(C)CC2)cc1,,-4.39% (inactive)
Cc1ccc(-n2c(O)c(C=NCC3CCCO3)c(=O)[nH]c2=O)c(C)c1 (stereo not given),,48.7% [at 12.7 µM] (inactive)
Cc1ccc(-n2c(/C=C/c3cccc(C(F)(F)F)c3)nc3ccccc3c2=O)cc1,,-5.19% [at 59 µM] (inactive)
Fc1ccc(N2CCN(Cc3ccc4c(c3)OCO4)CC2)cc1,8.91 µM (active),
COc1ccccc1N1CCN(C(CNC(=O)Oc2ccccc2)c2cccnc2)CC1 (stereo not given),,4.58% (inactive)
CC1C2Cn3c(nc4ccccc43)C1N(C)O2 (stereo not given),,11.2% [at 12.7 µM] (inactive)
Clc1cccc(Cl)c1Cl,,8.54% [at 0.501 µM] (inactive)
COC(=O)C1=C(c2ccc(F)cc2F)C[C@@H]2CC[C@H]1N2C(=O)NC1CC1,,2.71% [at 0.501 µM] (inactive)
CC(=O)N(C1=NCCCS1)c1ccccc1F,,1.9% (inactive)
Cn1cc(C(=O)OCC(=O)N2CCCC2)c2ccccc21,,17.1% [at 12.7 µM] (inactive)

Structure (SMILES),Potency,"activity, negative = inhibition"
COC(=O)C1=C(c2cccc(OCc3ccccc3)c2)C[C@@H]2CC[C@H]1N2C(=O)NCc1ccc(Br)cc1,,-5.98% [at 0.501 µM] (inactive)
COc1ccc(Br)cc1CNCCc1cccc(Cl)c1,20 µM (active),
C[N+]1(C)CCOC(O)(c2ccc(-c3ccc(C4(O)C[N+](C)(C)CCO4)cc3)cc2)C1 (stereo not given),inactive and 50.1 µM (active) and 20 µM (active),
CCOC(=O)C(NS(=O)(=O)c1ccc(C)cc1)(C(F)(F)F)P(=O)(OCC(C)C)OCC(C)C (stereo not given),7.08 µM (active),
CCOC(=O)C(O)(c1ccc(N)c(OC)c1)C(F)(F)F (stereo not given),,-7.69% [at 2.33 µM] (inactive)
CCOc1ccc(-c2cc(C)[n+](CCN(CC)CC)c(-c3ccc(OCC)cc3)c2)cc1,,9.19% [at 59 µM] (inactive)
CCc1cccc2c(C#N)cn(CC(=O)N3CCOCC3)c12,,15.5% [at 12.7 µM] (inactive)
COc1cc2c(cc1OC)[C@@H]1C(=O)c3ccc(O)c(CC=C(C)C)c3OC1CO2 (stereo not given in full),,-32.8% [at 2.33 µM] (inactive)
CC(=O)NC(=O)NC(C)Cc1ccccc1 (stereo not given),,4.15% (inactive)
O=C(Nc1ccc(Cl)cc1C(=O)c1ccccc1)c1cc(Cl)cc(Cl)c1,,-10.5% [at 59 µM] (inactive)
COc1ccc(-n2c(-c3ccccc3)nc3ccccc3c2=O)cc1,,-4.54% (inactive)
O=C(Nc1cccc2ccccc12)N1CCC2(CC1)OCCO2,50.1 µM (active),
COC(=O)N1C(c2ccccc2)C1c1ccccc1 (stereo not given),,35.5% (inactive)
CCOC(=O)C(O)(c1ccc(N=Cc2ccccc2O)c(C)c1)C(F)(F)F (stereo not given),,14.5% (inactive)
O=C(O)COc1ccccc1/C=C1\C(=O)NC(=O)N(CCC2=CCCCC2)C1=O,50.1 µM (active),
c1cc2c(cc1[C@H]1OC[C@H]3[C@@H]1CO[C@@H]3c1ccc3c(c1)OCO3)OCO2,,39.6% [at 59 µM] (inactive)
O=C(O)C1CSC(c2cccnc2)N1 (stereo not given),3.55 µM (active),
COC(=O)C1=C(c2ccc(Cl)c(C(F)(F)F)c2)C[C@@H]2CC[C@H]1N2C(=O)NC(C)C,,11.8% [at 2.33 µM] (inactive)
CCc1ccc(OCC(=O)N2CCN(CC(=O)Nc3ccccc3Cl)CC2)cc1,,-1.72% [at 2.33 µM] (inactive)
Cc1nn(Cc2ccccc2Cl)c(Cl)c1C(=O)OC(C(=O)NC(N)=O)C(C)C (stereo not given),,inactive
O=C(CCNS(=O)(=O)c1ccccc1)Nc1ccc(Cl)cc1C(=O)c1ccccc1,,21.4% [at 59 µM] (inactive)
CCN1CCN(c2nc3c(c(=O)[nH]2)CCC3)CC1,,-48.7% (inactive)
Cc1c(C(=O)O)cccc1-n1c(C)cc(/C=C2\C(=O)NC(=O)N(c3ccc4c(c3)OCO4)C2=O)c1C,28.2 µM (active),
